# Measured values: PubChem BioAssay (Tox21)
# Inconclusive results are not listed. Activity calls are given as the source filed them. Calls follow the shape of the dose curve; as a rule, active = well fitted activation curve with a large enough effect in the repeat runs; inconclusive = weak or mixed curves; inactive = flat fitted curve, though single readings scatter.
# Assay: A CellTox Green Cytotoxicity Assay to monitor cytotoxicity in HepG2 cells - 32 hour (AID 1224883); also: nearly all actives have a fitted effect of over 50% in size; also: potency is read from the fitted curve at half-maximal effect
# Conditions: CellTox Green fluorescence; series mostly up to 76.8 µM; cytotoxicity increase: at the top concentration
# Outline: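 Read-out is fluorescence of a cyanine dye excluded from live cells that stains DNA of dead HepG2 cells, with signal proportional to cytotoxicity. Plates were read at 0, 8, 16, 24, 32 and 40 h after compound addition.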
# % is scaled to controls: 0 for no effect and ±100 for the full control effect.
Structure (SMILES),cytotoxicity increase,Potency
CC(=O)NC(=O)c1ccccc1O,-14.6% [at 35.3 µM] (inactive),–
O=C1NC(=O)C2CC=CCC12 (configuration not stated),15.3% (inactive),–
CC1=NN(c2cccc(S(=O)(=O)O)c2)C(=O)C1,2.26% (inactive),–
CCCc1nn(C)c2c(=O)[nH]c(-c3cc(S(=O)(=O)N4CCN(C)CC4)ccc3OCC)nc12,-2.46% [at 35.3 µM] (inactive),–
CN(C)C(=O)Oc1ccc[n+](C)c1,-8.96% [at 35.3 µM] (inactive),–
C=CC(C)(CCC=C(C)C)OC(=O)CC (configuration not stated),11.5% (inactive),–
C[N+]12CCC(CC1)C(OC(=O)C(O)(c1ccccc1)c1ccccc1)C2 (configuration not stated),0.21% [at 35.3 µM] (inactive),–
CC1=CCC(O)(C(C)C)CC1 (configuration not stated),1.41% (inactive),–
c1coc(CNc2ncnc3nc[nH]c23)c1,0.583% (inactive),–
Cc1onc(-c2c(Cl)cccc2Cl)c1C(=O)Cl,-3.05% [at 35.3 µM] (inactive),–
CCCC(=O)O[C@]1(C(=O)CC)CC[C@H]2[C@@H]3CCC4=CC(=O)CC[C@]4(C)[C@H]3[C@@H](O)C[C@@]21C,3.31% [at 35.3 µM] (inactive),–
NCCCC[C@H](N[C@@H](CCc1ccccc1)C(=O)O)C(=O)N1CCC[C@H]1C(=O)O,-0.445% [at 35.3 µM] (inactive),–
CC(=O)O[C@@]12CO[C@@H]1C[C@H](O)[C@@]1(C)C(=O)[C@H](O)C3=C(C)[C@@H](OC(=O)[C@H](O)[C@@H](NC(=O)OC(C)(C)C)c4ccccc4)C[C@@](O)([C@@H](OC(=O)c4ccccc4)[C@H]21)C3(C)C,–,6.7 nM (active)
COC(=O)C1=C(C)NC(C)=C(C(=O)OC(C)C)C1c1cccc2nonc12 (configuration not stated),-7.24% [at 35.3 µM] (inactive),–
CC(C)CC(C)(N)C#N (configuration not stated),-1.2% (inactive),–
CCCCCCCCN1CCCC1=O,1.23% (inactive),–
Nc1ccn([C@@H]2O[C@H](CO)[C@@H](O)C2(F)F)c(=O)n1,21.5% [at 35.3 µM] (inactive),–
NC(=O)N1c2ccccc2CC(=O)c2ccccc21,-13% [at 35.3 µM] (inactive),–

Structure (SMILES),cytotoxicity increase,Potency
CCCCOCCOC(=O)COc1cc(Cl)c(Cl)cc1Cl,-8.75% (inactive),–
COc1cc2c(cc1OC)-c1cc3ccc(OC)c(OC)c3c[n+]1CC2,6.62% (inactive),–
CCOCC(C)O (configuration not stated),-5.48% (inactive),–
CC(C)COC(=O)c1ccc(N)cc1,-8.57% [at 35.3 µM] (inactive),–
CC(COc1ccccc1)NN (configuration not stated),-9.93% [at 35.3 µM] (inactive),–
CCCCCCCCCCOc1cc2c(=O)c(C(=O)OCC)c[nH]c2cc1OCC,-9.18% [at 6.97 µM] (inactive),–
C[N+]1(C)[C@@H]2CC(OC(=O)[C@H](CO)c3ccccc3)C[C@H]1[C@@H]1O[C@@H]12 (some centres not stated),-12.4% [at 35.3 µM] (inactive),–
COC(=O)Nc1ccc(Cl)c(Cl)c1,-11.4% (inactive),–
CC(C)c1ccc2ncccc2c1,1.29% (inactive),–
CC(=O)Nc1ccc(OCC(O)CNC(C)C)cc1 (configuration not stated),-7.2% [at 35.3 µM] (inactive),–
CCCCCC(=O)OCCc1ccccc1,-0.918% (inactive),–
C=CCCCCCCCCC(=O)OCC,-3.37% (inactive),–
CN1CC(=O)N/C1=N/C(=O)Nc1cccc(Cl)c1,-1.71% [at 35.3 µM] (inactive),–
Cc1nc2ccc(CN(C)c3ccc(C(=O)N[C@@H](CCC(=O)O)C(=O)O)s3)cc2c(=O)[nH]1,7.24% [at 35.3 µM] (inactive),–
CCCCc1nc(Cl)c(CO)n1Cc1ccc(-c2ccccc2-c2nn[nH]n2)cc1,-12.6% [at 35.3 µM] (inactive),–
CCOC(=O)CCC(=O)OCC,-9.38% (inactive),–
CC(C)(C#N)Nc1nc(Cl)nc(NC2CC2)n1,14.5% (inactive),–
O=[N+]([O-])c1ccc(/C=N\O)o1,-7.65% [at 35.3 µM] (inactive),–

# Assay: A CellTox Green Cytotoxicity Assay to monitor cytotoxicity in HEK293 cells - 8 hour (AID 1224884); also: nearly all actives have a fitted effect of over 35% in size
# Conditions: CellTox Green fluorescence; series mostly up to 76.8 µM; cytotoxicity increase: at the top concentration
# Outline: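 Nonlytic real-time cytotoxicity: HEK293 + CellTox Green reagent plated, 5 h preincubation, pintool compound addition (23 nL in DMSO), 37 C for 40 h, fluorescence measured at successive time points.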
row,Structure (SMILES),cytotoxicity increase
1,CC(=O)NC(=O)c1ccccc1O,-10.1% [at 35.3 µM] (inactive)
2,O=C1NC(=O)C2CC=CCC12 (configuration not stated),4.4% (inactive)
3,CC1=NN(c2cccc(S(=O)(=O)O)c2)C(=O)C1,20.2% (inactive)
4,CCCc1nn(C)c2c(=O)[nH]c(-c3cc(S(=O)(=O)N4CCN(C)CC4)ccc3OCC)nc12,-10.4% [at 35.3 µM] (inactive)
5,CN(C)C(=O)Oc1ccc[n+](C)c1,4.86% [at 35.3 µM] (inactive)
6,C=CC(C)(CCC=C(C)C)OC(=O)CC (configuration not stated),0.7% (inactive)
7,C[N+]12CCC(CC1)C(OC(=O)C(O)(c1ccccc1)c1ccccc1)C2 (configuration not stated),0.466% [at 35.3 µM] (inactive)
8,CC1=CCC(O)(C(C)C)CC1 (configuration not stated),-20.7% (inactive)
9,c1coc(CNc2ncnc3nc[nH]c23)c1,-2.98% (inactive)
10,Cc1onc(-c2c(Cl)cccc2Cl)c1C(=O)Cl,-4.44% [at 35.3 µM] (inactive)
11,CCCC(=O)O[C@]1(C(=O)CC)CC[C@H]2[C@@H]3CCC4=CC(=O)CC[C@]4(C)[C@H]3[C@@H](O)C[C@@]21C,-2% [at 35.3 µM] (inactive)
12,NCCCC[C@H](N[C@@H](CCc1ccccc1)C(=O)O)C(=O)N1CCC[C@H]1C(=O)O,1.09% [at 35.3 µM] (inactive)
13,CC(=O)O[C@@]12CO[C@@H]1C[C@H](O)[C@@]1(C)C(=O)[C@H](O)C3=C(C)[C@@H](OC(=O)[C@H](O)[C@@H](NC(=O)OC(C)(C)C)c4ccccc4)C[C@@](O)([C@@H](OC(=O)c4ccccc4)[C@H]21)C3(C)C,-5.62% [at 35.3 µM] (inactive)
14,COC(=O)C1=C(C)NC(C)=C(C(=O)OC(C)C)C1c1cccc2nonc12 (configuration not stated),-4.07% [at 35.3 µM] (inactive)
15,CC(C)CC(C)(N)C#N (configuration not stated),22.9% (inactive)
16,CCCCCCCCN1CCCC1=O,1.29% (inactive)
17,Nc1ccn([C@@H]2O[C@H](CO)[C@@H](O)C2(F)F)c(=O)n1,-9.59% [at 35.3 µM] (inactive)
18,NC(=O)N1c2ccccc2CC(=O)c2ccccc21,-10.8% [at 35.3 µM] (inactive)

row,Structure (SMILES),cytotoxicity increase
1,CCCCOCCOC(=O)COc1cc(Cl)c(Cl)cc1Cl,-6.56% (inactive)
2,COc1cc2c(cc1OC)-c1cc3ccc(OC)c(OC)c3c[n+]1CC2,-4.01% (inactive)
3,CCOCC(C)O (configuration not stated),2.94% (inactive)
4,CC(C)COC(=O)c1ccc(N)cc1,-5.54% [at 35.3 µM] (inactive)
5,CC(COc1ccccc1)NN (configuration not stated),1.05% [at 35.3 µM] (inactive)
6,CCCCCCCCCCOc1cc2c(=O)c(C(=O)OCC)c[nH]c2cc1OCC,2.19% [at 6.97 µM] (inactive)
7,C[N+]1(C)[C@@H]2CC(OC(=O)[C@H](CO)c3ccccc3)C[C@H]1[C@@H]1O[C@@H]12 (some centres not stated),8.11% [at 35.3 µM] (inactive)
8,COC(=O)Nc1ccc(Cl)c(Cl)c1,-0.822% (inactive)
9,CC(C)c1ccc2ncccc2c1,6.78% (inactive)
10,CC(=O)Nc1ccc(OCC(O)CNC(C)C)cc1 (configuration not stated),3.01% [at 35.3 µM] (inactive)
11,CCCCCC(=O)OCCc1ccccc1,8.64% (inactive)
12,CN1CC(=O)N/C1=N/C(=O)Nc1cccc(Cl)c1,1.18% [at 35.3 µM] (inactive)
13,Cc1nc2ccc(CN(C)c3ccc(C(=O)N[C@@H](CCC(=O)O)C(=O)O)s3)cc2c(=O)[nH]1,3.64% [at 35.3 µM] (inactive)
14,O=S(=O)(O)c1cc(O)c(O)c(S(=O)(=O)O)c1,-14.6% (inactive)
15,CCCCc1nc(Cl)c(CO)n1Cc1ccc(-c2ccccc2-c2nn[nH]n2)cc1,-2.16% [at 35.3 µM] (inactive)
16,CCOC(=O)CCC(=O)OCC,-19.8% (inactive)
17,O=[N+]([O-])c1ccc(/C=N\O)o1,4.21% [at 35.3 µM] (inactive)
18,CCCOC(=O)CC,2.78% (inactive)
